# C diff growth = C. difficile growth inhibition | Clostridium difficile clinical isolate growth, OD600, 24 h; stronger effect = lower value | growth activity, negative = inhibition, % at 16 µg/mL (by protocol) | hit rate 0.25% among 86,000 | AID 1259249;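 active = mean growth activity at or below -80% and every replicate also at or below -80%; inconclusive = mean at or below -80% but some replicate above -80%; inactive = mean growth activity above -80%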;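 also: 0% = DMSO wells and -100% = levofloxacin 16 µg/mL wells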
# Pf Dd2 inh = P. falciparum Dd2 growth inhibition; hit rate 2.3% among 94,000; SYBR Green, 72 h; stronger effect = lower value; AID 1159554; activity change, % at 10 µM; in the data active = activity change below about -80%; inconclusive = no clear call, values can overlap the other calls
# T cruzi growth-1 = blocks T. cruzi growth in NIH3T3 culture; inhibition, % at 8.34 µM; T. cruzi beta-gal in NIH3T3, GalScreen luminescence, 90 h; AID 624255; hit rate 5.9% among 77,000;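 active = mean inhibition above about 93%, with at least 55% of replicates each passing it, limit read from the data, passing the limit was not always enough; inconclusive = only one of those two conditions holds; inactive = neither condition holds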
# T cruzi growth-2 = inhibitors of T. cruzi proliferation; shares compounds with T cruzi growth-1; T. cruzi beta-gal in NIH3T3, GalScreen luminescence, 90 h; inhibition, % at 8.35 µM; hit rate 72% among 5,600; AID 651739;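 active = mean replicate inhibition above about 95% and at least 55% of replicates individually reaching it, limit read from the data; inconclusive = only one of the two criteria is met; inactive = neither criterion is met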
# T cruzi growth-3 = blocks T. cruzi growth in NIH3T3 host cells; shares compounds with T cruzi growth-1; T. cruzi beta-gal in NIH3T3, GalScreen luminescence, 90 h; inhibition, % at 2.09 µM; hit rate 21% among 5,600;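 active = mean inhibition above about 95%, with at least 55% of replicates also reaching it, limit read from the data; inconclusive = meets just one of the two conditions; inactive = meets neither condition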;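 also: plate controls were neutral control median for no effect and positive control median for full effect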
# NIH3T3 tox = cytotoxicity in mouse NIH/3T3 fibroblasts | shares compounds with T cruzi growth-1 | NIH/3T3 viability, CellTiter-Glo ATP luminescence, 90 h | cytotoxicity (signal decrease), % at 8.35 µM | hit rate 14% among 5,600;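 active = mean signal decrease across replicates above about 35% based on untreated-well scatter, with enough replicates individually passing, limit read from the data; inconclusive = no rule stated though some were filed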;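 also: 0% = median of neutral control wells and 100% = median of positive control wells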
# 3T3 cytotox 2 = NIH/3T3 (mouse) viability loss; shares compounds with T cruzi growth-1; NIH/3T3 viability, CellTiter-Glo ATP luminescence, 90 h; inhibition, % at 24.9 µM; hit rate 56% among 5,600; AID 651744;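 active = mean loss of cell viability signal at or above a set limit, and enough replicates individually reaching it; inconclusive = meets only the mean limit or only the replicate share; inactive = meets neither condition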;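 also: 0% = median of neutral control wells and 100% = median of positive control wells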
# * hit, by the source's call; u = inconclusive; x = not tested or not shown. Compounds with a hit are over-represented: about 6.7% of the library has one in this group of screens.
SMILES,C diff growth,Pf Dd2 inh,T cruzi growth-1,T cruzi growth-2,T cruzi growth-3,NIH3T3 tox,3T3 cytotox 2
O=C(C[C@H]1C=C[C@H](NS(=O)(=O)c2ccccc2)[C@@H](CO)O1)NCc1ccc(Cl)c(Cl)c1,x,9,-9,x,x,x,x
COc1cccc(NC(=O)N2[C@@H]3CNC[C@H]2C3c2ccc(-c3ccccc3)cc2)c1 (stereo partly specified),4,7,x,x,x,x,x
COc1cccc(NC(=O)N(C)C[C@H]2Oc3ncc(C#Cc4ccc(F)cc4)cc3C(=O)N([C@@H](C)CO)C[C@@H]2C)c1,-22,-46,121*,106*,100*,23,38*
C[C@H](CO)N1C[C@H](C)[C@@H](CN(C)Cc2ccc(Cl)c(Cl)c2)Oc2ccc(NS(=O)(=O)c3ccc(Cl)cc3)cc2CC1=O,52,-26,78,x,x,x,x
CCS(=O)(=O)N1CCCCN2[C@H](CO)[C@H](c3ccc(C#Cc4ccccc4OC)cc3)[C@@H]2C1,-2,-77,112*,106*,74,42*,51*
C[C@H]1CN([C@@H](C)CO)C(=O)c2cccc(NC(=O)c3ccncc3)c2O[C@@H]1CN(C)Cc1ccc2c(c1)OCO2,8,-4,100*,91,87,-17,1
O=C(C[C@@H]1CC[C@H]2[C@@H](COC[C@H](O)CN2Cc2ccc(Oc3ccccc3)cc2)O1)N1CCN(c2ccccc2)CC1,7,-73,130*,102*,62,38*,101*
C[C@@H]1CCCCO[C@H](CN(C)C(=O)c2ccncc2)[C@@H](C)CN([C@H](C)CO)C(=O)c2cc(NC(=O)CCCCCC(=O)Nc3ccccc3N)ccc2O1,2,9,7,x,x,x,x
O=S(=O)(Cc1ccccc1)NCC[C@H]1CC[C@@H](NS(=O)(=O)c2ccc(F)cc2)[C@@H](CO)O1,-2,-7,-12,x,x,x,x
C/C=C/c1ccc2c(c1)O[C@@H](CN(C)Cc1ccncc1)[C@@H](C)CN([C@H](C)CO)S2(=O)=O,9,15,103*,96*,94,19,57*
C[C@H]1CN([C@@H](C)CO)C(=O)c2cc(NC(=O)Cn3cnnn3)ccc2O[C@H]1CN(C)Cc1ccc(-c2ccccc2)cc1,-11,-17,16,x,x,x,x
Cc1noc(C)c1S(=O)(=O)N(C)C[C@H]1Oc2ccc(NC(=O)NC(C)C)cc2CC(=O)N([C@@H](C)CO)C[C@H]1C,1,15,12,x,x,x,x
CS(=O)(=O)N1[C@@H]2c3ccc(-c4cccc(F)c4)c(=O)n3C[C@@H]2[C@@H](CO)[C@@H]1C(=O)NC1CCC1,1,13,x,x,x,x,x
C[C@H](CO)N1C[C@H](C)[C@@H](CN(C)Cc2ccc(C(=O)O)cc2)Oc2c(NC(=O)NC3CCCCC3)cccc2C1=O,6,9,-12,x,x,x,x
C[C@@H]1CN([C@@H](C)CO)C(=O)c2cc(NC(=O)CCCN(C)C)ccc2O[C@@H]1CN(C)Cc1ccc(C(F)(F)F)cc1,1,9,23,x,x,x,x
COc1cccc(S(=O)(=O)N2CC[C@@H]3[C@H](CO)Nc4ccc(C#Cc5cccnc5)cc4[C@@H]32)c1,-8,-8,110*,108*,71,29,22
CO[C@@H]1CC[C@@H]2CCN(C)C(=O)CCCN(C)C(=O)c3cccc(C#N)c3OC[C@H]1O2,5,x,-38,x,x,x,x
COc1cccc(NC(=O)N(C)C[C@H]2Oc3ncc(C#Cc4ccc(F)cc4)cc3C(=O)N([C@H](C)CO)C[C@@H]2C)c1,-16,-36,80,x,x,x,x
COCC(=O)N[C@H]1C=C[C@@H](CC(=O)N2CCCCC2)O[C@@H]1CO,x,-5,-17,x,x,x,x
CO[C@@H]1CN(C)C(=O)c2ccc(NC(=O)C3CC3)cc2OC[C@H](C)N(Cc2ccccc2)C[C@H]1C,x,-45,47,x,x,x,x
CC(C)CC#Cc1cnc2c(c1)C(=O)N([C@@H](C)CO)C[C@@H](C)[C@@H](CN(C)Cc1ccccc1F)O2,0,-20,u,107*,89,u,32*
CCCN1C[C@H](C)[C@H](OC)CN(C)C(=O)c2ccc(NS(=O)(=O)c3cn(C)cn3)cc2OC[C@@H]1C,x,44,28,x,x,x,x
C/C=C/c1ccc2c(c1)O[C@@H](CN(C)S(=O)(=O)c1ccc(C)cc1)[C@@H](C)CN([C@@H](C)CO)S2(=O)=O,-1,-51,98*,108*,88,16,43*
Cc1ccc(S(=O)(=O)Nc2ccc3c(c2)CC(=O)N([C@H](C)CO)C[C@H](C)[C@H](CN(C)S(=O)(=O)c2cccs2)O3)cc1,5,-72,41,x,x,x,x
CC(C)NC(=O)Nc1ccc2c(c1)C(=O)N(C)[C@H]1CC[C@H](CC(=O)NCC(F)(F)F)O[C@H]1CO2,2,2,-9,x,x,x,x
SMILES,C diff growth,Pf Dd2 inh,T cruzi growth-1,T cruzi growth-2,T cruzi growth-3,NIH3T3 tox,3T3 cytotox 2
CNC[C@H]1Oc2cc(C#Cc3ccccn3)ccc2S(=O)(=O)N([C@H](C)CO)C[C@H]1C,8,-22,99*,109*,69,-8,29
O=C(Nc1ccc(F)cc1)N1C[C@@H]2[C@H](c3ccccc31)[C@H](CO)N2C(=O)Cc1ccccc1,-2,1,29,x,x,x,x
CCCN1[C@@H]2Cn3c(ccc(C4=CCCC4)c3=O)[C@H]1[C@@H](C(=O)NCCOC)[C@@H]2CO,1,3,-17,x,x,x,x
C[C@H]1CCCCO[C@@H](CN(C)C(=O)Nc2ccc3c(c2)OCO3)[C@@H](C)CN([C@@H](C)CO)C(=O)c2cc(NC(=O)Nc3ccccc3)ccc2O1,-9,-3,117*,111*,6,-15,-2
C[C@@H]1CN([C@H](C)CO)C(=O)c2cc(NS(=O)(=O)c3cccs3)ccc2O[C@@H]1CN(C)Cc1ccncc1,-4,18,-76,x,x,x,x
CC(C)CC#Cc1ccc2c(c1)O[C@H](CN(C)C(=O)NC1CCCC1)[C@@H](C)CN([C@@H](C)CO)S2(=O)=O,0,3,125*,103*,81,6,103*
CC(C)C#Cc1cnc2c(c1)C(=O)N([C@H](C)CO)C[C@@H](C)[C@@H](CN(C)C(=O)CCN1CCCCC1)O2,3,x,-3,x,x,x,x
COc1ccccc1-c1ccc2c(c1)O[C@@H](CN(C)S(=O)(=O)c1ccc(F)cc1)[C@@H](C)CN([C@H](C)CO)S2(=O)=O,7,-48,106*,99*,90,u,64*
